Results reported in PubChem BioAssay.
A number with no mark means an inactive call. For some of these results: Measured potencies and affinities stand elsewhere. Calls of active or inactive are those of the source. Unless noted, the rule behind the calls is not given here.

Key:
[1] = antimalarial activity against Dd2 strain (AID 2302;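 active = growth inhibition above 50% at the single 2 µM test dose, taken to imply half-maximal potency below 2 µM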;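 note: 0% = DMSO untreated growth and 100% = chloroquine plus artemisinin killed control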); conditions: P. falciparum Dd2 in RBCs, LDH growth readout, 72 h; at 2 µM; active compounds read high
[2] = HepG2 cytotoxicity, primary screen, cytotoxicity control for P. falciparum antimalarial project, cell-based, ATP luminescence (AID 2303;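 active = inhibition above 50%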;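 note: 0% = DMSO wells and 100% = digitonin-killed cells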); conditions: HepG2 viability, 24-48 h, at 10 µM, active compounds read high
[3] = target: L-lactate dehydrogenase (Plasmodium falciparum (isolate CDC / Honduras)) (UniProt Q27743); assay: PfLDH activity inhibition – cell lysate, 3D7 strain, counter-screen for P. falciparum growth inhibition project (AID 2304);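 note: 0% = vehicle and 100% = reference inhibitor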; conditions: P. falciparum 3D7 crude extract, LDH APAD/NBT absorbance; at 2 µM; active compounds read high
[4] = inhibition of 3D7 malaria parasite growth – strain 3D7 (AID 2306);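 note: 0% = DMSO wells and 100% = chloroquine plus artemisinin control wells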; conditions: P. falciparum 3D7 erythrocytic growth, LDH absorbance, 72 h; at 2 µM; active compounds read high
[5] = target: Calcium-dependent protein kinase 1 (Plasmodium falciparum (isolate 3D7)) (UniProt P62344); assay: PfCDPK1 kinase inhibitors, biochemical, TCAMS library (AID 1159585; cut-off not given, nearly all actives have IC50 up to about 0.98 µM;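 note: inhibitors leave more ATP so luminescence rises with inhibition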); conditions: recombinant PfCDPK1, Kinase-Glo ATP depletion luminescence
[6] = target: Plasmodium falciparum protein kinase 6 (PK6, PF3D7_1337100) (UniProt Q8IDW1); assay: PfPK6 kinase inhibitors, biochemical, TCAMS library (AID 1159586); conditions: recombinant PfPK6, Kinase-Glo ATP depletion luminescence
[7] = target: Protein kinase 7 (PK7), Plasmodium falciparum 3D7 (PF3D7_0213400) (UniProt Q7YTF7); assay: inhibition of Plasmodium PK7 catalytic activity – biochemical, TCAMS antimalarial set, Kinase-Glo luminescence (AID 1159587); conditions: recombinant PfPK7, Kinase-Glo ATP depletion luminescence
[8] = target: Calcium-dependent protein kinase 4 (Plasmodium falciparum (isolate 3D7)) (UniProt Q8IBS5); assay: PfCDPK4 kinase inhibitors, biochemical, TCAMS library (AID 1159588; cut-off not given, nearly all actives have IC50 up to about 0.91 µM); conditions: recombinant PfCDPK4, Kinase-Glo ATP depletion luminescence
Calcium-dependent protein kinase 4 (Plasmodium falciparum (isolate 3D7)), sequence (Q8IBS5 whole entry, looked up): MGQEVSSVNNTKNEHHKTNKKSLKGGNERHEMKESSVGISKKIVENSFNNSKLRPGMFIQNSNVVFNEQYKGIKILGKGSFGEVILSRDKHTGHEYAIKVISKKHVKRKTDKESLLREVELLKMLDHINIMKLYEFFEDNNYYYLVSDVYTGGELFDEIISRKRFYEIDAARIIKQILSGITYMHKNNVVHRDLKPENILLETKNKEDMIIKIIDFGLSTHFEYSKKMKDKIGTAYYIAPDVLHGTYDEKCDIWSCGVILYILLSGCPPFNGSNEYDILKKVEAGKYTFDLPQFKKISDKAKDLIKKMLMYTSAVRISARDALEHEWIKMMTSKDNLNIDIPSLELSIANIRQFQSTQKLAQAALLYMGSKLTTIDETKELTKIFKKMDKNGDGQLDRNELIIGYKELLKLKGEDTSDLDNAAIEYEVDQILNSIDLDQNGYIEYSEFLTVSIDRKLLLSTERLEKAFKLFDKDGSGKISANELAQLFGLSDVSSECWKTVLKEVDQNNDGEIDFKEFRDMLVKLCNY

Protein kinase 7 (PK7), Plasmodium falciparum 3D7 (PF3D7_0213400), sequence (Q7YTF7 1-343): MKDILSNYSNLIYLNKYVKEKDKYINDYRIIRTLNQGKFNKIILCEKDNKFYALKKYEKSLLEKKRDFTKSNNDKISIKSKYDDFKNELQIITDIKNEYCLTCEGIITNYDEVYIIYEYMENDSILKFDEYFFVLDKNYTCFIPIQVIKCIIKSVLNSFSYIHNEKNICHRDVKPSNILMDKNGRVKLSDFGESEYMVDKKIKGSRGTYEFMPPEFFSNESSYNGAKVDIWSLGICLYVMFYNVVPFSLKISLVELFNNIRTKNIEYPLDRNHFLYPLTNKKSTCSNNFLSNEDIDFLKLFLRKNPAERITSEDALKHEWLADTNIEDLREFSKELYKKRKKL
Plasmodium falciparum protein kinase 6 (PK6, PF3D7_1337100), sequence (Q8IDW1 1-305): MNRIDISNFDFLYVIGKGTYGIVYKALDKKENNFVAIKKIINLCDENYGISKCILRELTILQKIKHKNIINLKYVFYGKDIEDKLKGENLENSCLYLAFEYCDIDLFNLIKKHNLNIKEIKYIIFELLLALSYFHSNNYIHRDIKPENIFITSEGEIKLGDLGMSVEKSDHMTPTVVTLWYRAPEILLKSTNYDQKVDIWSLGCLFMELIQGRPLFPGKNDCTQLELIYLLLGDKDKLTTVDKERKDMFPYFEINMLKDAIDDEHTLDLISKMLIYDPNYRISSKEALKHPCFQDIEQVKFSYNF
L-lactate dehydrogenase (Plasmodium falciparum (isolate CDC / Honduras)), sequence (Q27743 whole entry, looked up): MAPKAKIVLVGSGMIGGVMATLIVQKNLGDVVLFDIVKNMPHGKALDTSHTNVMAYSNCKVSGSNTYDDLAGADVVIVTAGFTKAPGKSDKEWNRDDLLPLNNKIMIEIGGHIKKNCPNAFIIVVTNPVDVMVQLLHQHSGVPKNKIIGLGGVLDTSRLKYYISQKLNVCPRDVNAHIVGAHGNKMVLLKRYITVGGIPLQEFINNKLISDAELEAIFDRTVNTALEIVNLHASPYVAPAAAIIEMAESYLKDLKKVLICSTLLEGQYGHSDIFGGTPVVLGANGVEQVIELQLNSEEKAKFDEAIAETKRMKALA
Calcium-dependent protein kinase 1 (Plasmodium falciparum (isolate 3D7)), sequence (P62344 whole entry, looked up): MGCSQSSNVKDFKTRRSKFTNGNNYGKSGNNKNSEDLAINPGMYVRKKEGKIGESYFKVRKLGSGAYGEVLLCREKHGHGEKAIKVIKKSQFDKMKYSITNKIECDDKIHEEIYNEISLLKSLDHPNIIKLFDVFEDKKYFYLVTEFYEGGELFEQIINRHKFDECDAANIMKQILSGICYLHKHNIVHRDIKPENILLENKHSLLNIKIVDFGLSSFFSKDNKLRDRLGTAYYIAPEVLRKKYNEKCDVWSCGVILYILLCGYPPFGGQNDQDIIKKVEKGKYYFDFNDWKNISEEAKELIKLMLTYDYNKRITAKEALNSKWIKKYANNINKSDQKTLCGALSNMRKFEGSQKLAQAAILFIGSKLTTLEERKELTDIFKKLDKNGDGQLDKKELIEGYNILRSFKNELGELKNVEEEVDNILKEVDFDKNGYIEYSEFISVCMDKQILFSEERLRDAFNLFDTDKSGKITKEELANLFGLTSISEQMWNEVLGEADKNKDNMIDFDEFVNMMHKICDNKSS

SMILES | growth inhibition [1] | inhibition [2] | inhibition [3] [%] | growth inhibition [4] | outcome [5] | outcome [6] | outcome [7] | outcome [8]
COc1ccc2nccc([C@@H](O)CN3CC[C@H](NCc4cnc5c(c4)NC(=O)CS5)[C@H](F)C3)c2c1 | 90% (active) | -4% | -2 | 90% (active) | inactive | inactive | inactive | inactive
Cc1cc(CN2CCC(N3CC(c4ccccc4)(c4ccccc4)OCC3=O)C2)ccc1O (stereo not given) | 52% (active) | 3% | 3 | 89% (active) | inactive | inactive | inactive | inactive
CSc1sc(NC(=O)Nc2cccc(C(F)(F)F)c2)cc1C#N | 46% | 27% | -1 | 99% (active) | inactive | inactive | inactive | inactive
Cc1cccc(N2C(N)=NC(N)=NC2(C)C)c1C | -2% | -2% | -6 | 90% (active) | inactive | inactive | inactive | inactive
NC(=O)c1cccc(-n2ccc3cc(CNC4Cc5ccccc5C4)ccc32)c1 | 7% | 17% | -1 | 88% (active) | inactive | inactive | inactive | inactive
CCCCN1CCN(c2cc(NS(=O)(=O)c3cccc(C(=O)Nc4ccc(C(F)(F)F)cc4)c3)ccc2OC)CC1 | 7% | 6% | 4 | 99% (active) | inactive | inactive | inactive | inactive
O=S(=O)(/C=C/c1ccccc1)N(Cc1ccc(-c2ccc(CNCCc3ccccc3)cc2)cc1)CC1CCCCN1 (stereo not given) | 96% (active) | 99% (active) | -2 | 100% (active) | inactive | inactive | inactive | inactive
Cc1ccc2nc(C)n(C3CCN(C(=O)Cc4ccccc4C)CC3)c2c1 | 100% (active) | 2% | 1 | 100% (active) | inactive | inactive | inactive | inactive
O=C(NCCN1CCCC1)c1ccc(-c2ccc(-c3nc4ccccc4[nH]3)s2)cc1 | 3% | 22% | -2 | 92% (active) | inactive | inactive | inactive | inactive
CCN(CC)Cc1ccc2c(=O)cc(CCc3cccc(F)c3F)n(CC(=O)N(Cc3ccc(-c4ccc(C(F)(F)F)cc4)cc3)C(C)C)c2c1 | 63% (active) | 82% (active) | -6 | 102% (active) | inactive | inactive | inactive | inactive
CCOC(=O)c1ccc(NC(=O)NC2CCN(CCCCCNC(=O)/C=C/c3ccc(Cl)c(Cl)c3)C2)cc1 (stereo not given) | 0% | 23% | -3 | 98% (active) | inactive | inactive | inactive | inactive
Cc1cccc2[nH]c(-c3ccc(-c4ccc(CNCCCN5CCCC5=O)cc4)s3)nc12 | 43% | 17% | 2 | 101% (active) | inactive | inactive | inactive | inactive
Nc1cccc(CNCc2ccc(-c3cccc(-c4nc5ccc(C(F)(F)F)cc5[nH]4)c3)cc2)c1 | 100% (active) | 60% (active) | -2 | 100% (active) | inactive | inactive | inactive | inactive
CN1CCN(c2cccc(Nc3nccc(NCC(O)c4ccccc4)n3)c2)CC1 (stereo not given) | 4% | 30% | -2 | 101% (active) | inactive | inactive | inactive | inactive
CS(=O)(=O)Nc1cccc(-c2cnc3[nH]cc(-c4ccc(CCC(=O)O)cc4)c3c2)c1 | 78% (active) | 7% | 2 | 98% (active) | inactive | inactive | inactive | inactive
COc1ccc(CNCc2cccc(-c3cccc(-c4nc5ccc(C(F)(F)F)cc5[nH]4)c3)c2)cc1 | 91% (active) | 40% | 4 | 100% (active) | inactive | inactive | inactive | inactive
CN(CC(=O)Nc1cc(C(F)(F)F)ccc1-n1cncn1)Cc1nc2ccccc2s1 | 64% (active) | 3% | 0 | 87% (active) | inactive | inactive | inactive | inactive
O=S(=O)(c1ccc(NC(=S)NN=Cc2ccccn2)cc1)N1CCCCC1 | 56% (active) | 43% | -5 | 98% (active) | inactive | inactive | inactive | inactive
CC(C)c1nc2c(N)nc(N)nc2nc1N | -1% | 64% (active) | 2 | 84% (active) | inactive | inactive | inactive | inactive
CCN(CC)C(=O)C1CCCN(C(=O)Nc2cc(C(F)(F)F)cc(C(F)(F)F)c2)C1 (stereo not given) | 98% (active) | 0% | -2 | 86% (active) | inactive | inactive | inactive | inactive
